Reference: PubChem BioAssay (Tox21)
Several values for one entry are separate records, joined by “and”; a condition that tells them apart may be missing. Identical values can stand only once. Records with an inconclusive call do not appear. Some structures have more than one record in an assay (separate samples or runs), and their calls can disagree. Activity calls are given as the source filed them. Unless noted, the call rests on the fitted dose curve; in most records, active means well fitted curve in the direction sought with a large enough effect in the repeat runs; inconclusive means weak or mixed curves; inactive means no such curve, though single readings can be large; an effect the other way counts as inactive or inconclusive.

Legend:
[1] = qHTS assay for small molecule agonists of the p53 signaling pathway - cell viability (AID 651633; calls by dose curve; further: nearly all actives have a fitted effect of over 30% in size; further: potency means the concentration at half of the fitted maximal effect)
In short: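 p53RE-bla cells were treated with compound for 16 hours at 37 C. Cytotoxicity was then measured as CellTiter-Glo luminescence after 30 min at room temperature.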

[2] = qHTS assay for small molecule disruptors of the mitochondrial membrane potential - cell viability (AID 720634; calls by dose curve; further: nearly all actives have a fitted effect of over 20% in size; further: potency means the concentration at half of the fitted maximal effect)
In short: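 HepG2 cells seeded overnight at 37 C, then exposed to compound or DMSO for 1 hr at 37 C, 5% CO2. m-MPI dye added, then CellTiter-Glo for 30 min at room temperature; viability read as ATP luminescence.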

[3] = qHTS assay for small molecule disruptors of the mitochondrial membrane potential (AID 720635); further: potency means the concentration at half of the fitted maximal effect
In short: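 HepG2 cells exposed to compound 1 hr at 37C, then Mito-MPS dye 30 min. Ratio read of aggregate (540/590 nm) versus monomer (490/535 nm) fluorescence.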

[4] = qHTS assay to test for compound auto fluorescence at 590 nm (red) in HepG2 cells (AID 720674)
In short: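 Seeding: 2,000 HepG2 cells/well, MEM/10% FBS, overnight 37 C. Dosing: compound vs DMSO. Incubation: 1 hr, 37 C, 5% CO2. Read: fluorescence 540 ex/590 em, Rose Bengal sodium as red reference.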

[5] = qHTS assay to test for compound auto fluorescence at 535 nm (green) in HepG2 cells (AID 720675)
[6] = qHTS assay to test for compound auto fluorescence at 460 nm (blue) in HEK293 cells (AID 720678)
In short: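 HEK293 cells (2,000/well, medium with 10% dialyzed FBS) attached 4-5 hr, then exposed to compound overnight at 37C, 5% CO2. Blue fluorescence read at 405/460 nm, with triamterene as reference fluorophore.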

[7] = qHTS assay to test for compound auto fluorescence at 590 nm (red) in HEK293 cells (AID 720679)
In short: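 HEK293 cells (2,000/well, 10% dialyzed FBS) attached 4-5 hr, then dosed with compound or DMSO and incubated overnight at 37C, 5% CO2. Red fluorescence read at 540/590 nm, Rose Bengal sodium as reference fluorophore.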

[8] = qHTS assay for small molecules that induce genotoxicity in human embryonic kidney cells expressing luciferase-tagged ATAD5 - cell viability (AID 651634; calls by dose curve; further: nearly all actives have a fitted effect of over 25% in size; further: potency means the concentration at half of the fitted maximal effect)
In short: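 HEK293T cells expressing luciferase-tagged ATAD5 were exposed to compound or DMSO for 15.5 hr at 37C, 5% CO2. Viability was then read as live-cell protease activity by CellTiter-Fluor fluorescence after 30 min at 37C.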

Measured: Potency

CN(C)c1ccc(C(=C2C=CC(=[N+](C)C)C=C2)c2ccccc2)cc1
active: [1] 23.7 µM and 273 nM | [3] 29.8 µM and 77 nM
inactive and 17.2 µM (active): [2]
inactive: [4] | [5] | [6] | [7]

CC(=O)CC(C)=O
inactive: [1] | [8] | [2] | [4] | [5] | [6] | [7]

C=CC(=O)OCCCCCCOC(=O)C=C
active: [8] 31 µM
inactive: [1] | [2] | [3] | [4] | [5] | [6] | [7]

O=C(OCc1ccccc1)c1ccc(O)cc1
inactive: [1] | [8] | [4] | [5] | [6] | [7]
active: [3] 13.3 µM and 15.4 µM

CCCCCCCCCCCCCC[P+](CCCC)(CCCC)CCCC
active: [1] 24.2 µM and 15.4 µM | [8] 30.5 µM and 27.3 µM | [3] 542 nM and 486 nM
inactive: [5] | [6] | [7]

CCCN[C@H]1CCc2nc(N)sc2C1
inactive: [1] | [8] | [2] | [3] | [4] | [5] | [6] | [7]

COc1ccc(Cc2cnc(N)nc2N)cc1OC
inactive: [1] | [8] | [2] | [3] | [4] | [5] | [6] | [7]

O
active: [3] 31 µM
inactive: [1] | [8] | [4] | [5] | [6] | [7]

c1cnc2cc3c(cc2n1)C1CNCC3C1
inactive: [1] | [8] | [2] | [3] | [4] | [5] | [6] | [7]

NC(N)=Nc1nc(CSCC/C(N)=N/S(N)(=O)=O)cs1
inactive: [1] | [8] | [2] | [3] | [4] | [5] | [6] | [7]

Oc1ccc(Cl)cc1Cc1cc(Cl)ccc1O
active: [1] 18.8 µM and 55.5 µM and 43.3 µM | [3] 1.88 µM and 1.24 µM and 1.22 µM
inactive: [8] | [4] | [5] | [6] | [7]

CC(C)(C)NC(=O)[C@@H]1CN(Cc2cccnc2)CCN1C[C@@H](O)C[C@@H](Cc1ccccc1)C(=O)N[C@H]1c2ccccc2C[C@H]1O
inactive: [4] | [5] | [6] | [7]
13.3 µM (active) and inactive: [2]
active: [3] 7.5 µM

COc1ccc(CCN2CCC(Nc3nc4ccccc4n3Cc3ccc(F)cc3)CC2)cc1
active: [1] 26.6 µM and 11.1 µM | [8] 26.6 µM and 44.2 µM | [2] 49.6 µM
inactive: [4] | [5] | [6] | [7]

NNCCc1ccccc1
inactive: [8] | [3] | [4] | [5] | [6] | [7]

CCC(=O)/C=C/C1C(C)=CCCC1(C)C (configuration not stated)
inactive: [1] | [8] | [2] | [4] | [5] | [6] | [7]
active: [3] 27.3 µM

CCCCCC(=O)O[C@]1(C(C)=O)CC[C@H]2[C@@H]3CCC4=CC(=O)CC[C@]4(C)[C@H]3CC[C@@]21C
active: [1] 26.6 µM and 54.1 µM | [3] 11.9 µM and 15.2 µM
inactive: [8] | [5] | [6] | [7]

Nc1ccc(O)cc1
inactive: [4] | [5] | [6] | [7]
active: [1] 26.6 µM and 30.6 µM and 31.8 µM | [2] 31.8 µM | [3] 841 nM and 3.06 µM and 897 nM

Cc1ccc(S(=O)(=O)Oc2ccc(N=Nc3ccc(-c4ccc(N=Nc5c(O)ccc6cc(S(=O)(=O)O)cc(S(=O)(=O)O)c56)c(C)c4)cc3C)cc2)cc1
inactive: [1] | [2] | [4] | [5] | [6] | [7]
active: [8] 54.7 µM and 20 µM

CCN(CC)CCOc1ccc(/C(=C(\Cl)c2ccccc2)c2ccccc2)cc1
active: [1] 29.8 µM and 49.6 µM
inactive: [8] | [4] | [5] | [6] | [7]

NC12CC3CC(CC(C3)C1)C2
inactive: [1] | [8] | [2] | [4] | [5] | [6] | [7]

BrC1CCC(Br)C(Br)CCC(Br)C(Br)CCC1Br (configuration not stated)
inactive: [8] | [2] | [4] | [5] | [6] | [7]
active: [1] 15.3 µM and 25.9 µM | [3] 3.84 µM and 9.19 µM

O=C(Oc1ccccc1)c1ccccc1O
inactive and 54.5 µM (active): [3]
inactive: [8] | [4] | [5] | [6] | [7]

OCCN1CCNCC1
inactive: [1] | [8] | [2] | [3] | [4] | [5] | [6] | [7]

CCC(CO)(CO)COCC(CC)(CO)CO
inactive: [1] | [8] | [2] | [3] | [4] | [5] | [6] | [7]

CC(C)(C)c1cc(C(C)(C)C)c(O)c(C(C)(C)C)c1
active: [1] 34.4 µM | [3] 17.2 µM and 27.3 µM
inactive: [8] | [2] | [4] | [5] | [6] | [7]

CC(=O)N[C@@H](CS)C(=O)O
inactive: [1] | [8] | [4] | [5] | [6] | [7]

CCn1c2ccccc2c2cc(N)ccc21
active: [3] 27 µM and 24.3 µM and 7.7 µM
inactive: [1] | [8] | [4] | [5] | [6] | [7]
